The whole screen tested about 16,000 compounds, of which about 5,100 (32%) were called active. Another 25% or so got no clear call; they are omitted. The call rests on the fitted dose curve; in most records, active means well fitted curve in the direction sought with a large enough effect; inconclusive means small, poorly fitted or top-dose-only effect, or effect the other way; inactive means no such curve, though single readings can be large or run the other way. This is one part of the list.
On the % scale 0 is the no-effect control and ±100 the full control effect.

The test deals with Cytochrome P450 3A4 (Homo sapiens) (UniProt P08684). In words: Cytochrome panel assay with activity outcomes. The note with it: recombinant CYP, pro-luciferin dealkylation, luminescence, p450-cyp3a4; series mostly up to 57.1 µM.
Sequence of Cytochrome P450 3A4 (Homo sapiens) (P08684 whole entry, looked up): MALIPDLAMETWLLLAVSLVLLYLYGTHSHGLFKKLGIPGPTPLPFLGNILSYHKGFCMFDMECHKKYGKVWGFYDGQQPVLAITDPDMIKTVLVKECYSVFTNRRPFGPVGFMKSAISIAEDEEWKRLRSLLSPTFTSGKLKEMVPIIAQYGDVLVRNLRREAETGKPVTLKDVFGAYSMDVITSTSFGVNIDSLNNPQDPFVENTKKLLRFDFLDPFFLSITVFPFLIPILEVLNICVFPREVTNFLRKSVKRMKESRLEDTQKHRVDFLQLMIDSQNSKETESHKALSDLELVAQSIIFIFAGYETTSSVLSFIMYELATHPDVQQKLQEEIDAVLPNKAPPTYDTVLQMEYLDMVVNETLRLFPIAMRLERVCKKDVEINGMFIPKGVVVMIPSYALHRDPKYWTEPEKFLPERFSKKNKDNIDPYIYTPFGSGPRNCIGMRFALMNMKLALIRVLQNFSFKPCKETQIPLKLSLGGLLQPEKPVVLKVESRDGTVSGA
Regarding `CC(C)(C)C(=O)NNC(=O)CCCOc1ccc(Cl)cc1Cl`, the AC50 entry was “inactive”. Still for that read-out and setting: then `COc1ccc(Cc2nnc(NC(=O)c3ccco3)s2)cc1`, with “inactive”; and `Cn1cc(C(=O)c2cccc(Cl)c2Cl)cc1C(=O)O`, with “inactive”. On the same count and under the same terms, then `CS(=O)(=O)Nc1cccc(-c2cc(NCc3cccs3)ncn2)c1`, with 15.8 µM (active).

Take `NCc1ccccc1CC(=O)N[C@@H]1C(=O)N2C(C(=O)O)=C(CSc3nnnn3CC(=O)O)CS[C@@H]12`: the activity, negative = inhibition was -2.75% [at 25.6 µM] (inactive).

Turning to `O=C(O)CONC(=O)c1cc(OCC(F)(F)F)ccc1OCC(F)(F)F`, the AC50 result was “inactive”. Turning to `CN1/C(=C\C(=O)COC(=O)Cn2nnc(-c3ccccc3)n2)C(C)(C)c2ccccc21`, the AC50 is 14.1 µM (active). As for `Cc1ccc(/C=C2\SC(=S)N(CCCC(=O)Nc3ccccn3)C2=O)cc1`, the activity, negative = inhibition is -14.5% [at 2.29 µM] (inactive). The same measure, in the same setting: the same measure for `Cn1c(=O)c2c(nc(C(=N)SCC(=O)O)n2C)n(C)c1=O`: -27.7% [at 11.4 µM] (inactive). In the case of `O=C(NCCc1ccc(O)cc1)c1ccc(Cl)cc1`, the activity, negative = inhibition is 1.62% [at 2.29 µM] (inactive).

In the case of `Cc1ccc(-n2c(-c3ccccc3)cc(=O)nc2C)cc1`, the AC50 result is “inactive”. For `CCC(C)(C)N=C(NC#N)Nc1cccnc1`, the AC50 is 5.01 µM (active). Regarding `C/C(CC(=O)Nc1cc(C)ccn1)=N\NC(=O)COc1cccc(C)c1`, the activity, negative = inhibition was -15.1% [at 2.29 µM] (inactive). `C=CCNc1nc(-c2ccc(Cl)cc2)cs1`: the AC50 was 14.1 µM (active). On the same count and under the same terms, the same measure for `COc1ccccc1-c1cc(NCc2ccccc2)ncn1`: “inactive”; for `CC(=O)NCCc1c(Cc2ccccc2)[nH]c2ccccc12`: 7.94 µM (active); for `COc1cccc(OCC(=O)NN=C2c3ccccc3-c3ccccc32)c1`: 6.31 µM (active).

Turning to `COc1ccc(OCCn2c(C)c(/C=N/n3cnnc3)c3ccccc32)cc1`, the AC50 is 0.501 µM (active). As to `CSc1nc(N)c2ncn([C@H]3O[C@H](COP(=O)(O)OP(=O)(O)O)[C@@H](O)[C@@H]3O)c2n1`, the AC50 result was “inactive”. Take `Cc1c(Cl)c([N+](=O)[O-])nn1CC(=O)Nc1c(C)n(C)n(-c2ccccc2)c1=O`: the AC50 result was “inactive”. `CNC(=O)Oc1ccc2c(c1)[C@@]1(C)CCN(C)[C@@H]1N2C`: the AC50 result was “inactive”. On the same count and under the same terms, then `Clc1ccc(Sc2ccc(/C=N/n3cnnc3)o2)cc1`, with 1.12 µM (active); and `Brc1ccc(-c2nnc(-c3cccc(Br)c3)o2)cc1`, with “inactive”. Still for that read-out and setting: then `Cc1cc(NC(=O)c2ccc(S(=O)(=O)N(C)C)cc2)n(-c2ccccn2)n1`, with “inactive”; and `CCOc1ccc(N2C(=O)CS/C2=N/NC(=O)COc2ccc3ccccc3c2)cc1`, with 0.891 µM (active). Consider `CCN(CC)CCN1C(=O)c2cccc3cc(N)cc(c23)C1=O`, for which the activity, negative = inhibition was -14.7% [at 11.4 µM] (inactive). For `Cc1nn(Cc2c(F)c(F)c(F)c(F)c2F)c(C)c1NC(=O)c1cccc(COc2ccc(Cl)cc2)c1`, the activity, negative = inhibition is -20.6% [at 2.29 µM] (inactive). The same measure, in the same setting: the same measure for `CC(=O)Oc1ccccc1C(=O)Oc1ccccc1C(=O)O`: -1.9% [at 25.6 µM] (inactive).

The term AC50 denotes the concentration at which the activity in the assay is half-maximal.

These data come from PubChem BioAssay AID1851 (National Center for Advancing Translational Sciences (NCATS), 2009).
